Reference: PubChem BioAssay (NCATS)
Inconclusive results are not listed. Activity calls are given as the source filed them. Unless noted, calls come from the whole dose curve; as a rule, active = well fitted cell-killing curve with a large enough effect; inconclusive = small, poorly fitted or top-dose-only effect, or effect the other way; inactive = no such curve, though single readings can be large or run the other way.

Tests used:
[1] = Quantitative High-Throughput drug screen in 47 multiple myeloma cell lines against the NCATS MIPE library collection: UTMC2_PLB cell viability assay (AID 1919868); details: CellTiter-Glo ATP luminescence, 48 h; viability (% of DMSO control): at 45.8 µM (top of the series) unless noted; note: nearly all actives have a fitted effect of over 55% in size;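 for viability (% of DMSO control): 100% = DMSO-only wells and 0% = media-only wells without cells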
How it was run: (§1)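 Plated at 500 cells per well, myeloma lines received MIPE 4.0 compounds by pin tool. Following 48 h culture at 37 °C, CellTiter-Glo luminescence gave viability relative to DMSO and media-only controls.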

[2] = Quantitative High-Throughput drug screen in 47 multiple myeloma cell lines against the NCATS MIPE library collection: PE2_PLB cell viability assay (AID 1919869); note: nearly all actives have a fitted effect of over 35% in size
How it was run: as §1

[3] = Quantitative High-Throughput drug screen in 47 multiple myeloma cell lines against the NCATS MIPE library collection: RPMI8226_ATCC cell viability assay (AID 1919871); note: nearly all actives have a fitted effect of over 30% in size
How it was run: as §1

[4] = Quantitative High-Throughput drug screen in 47 multiple myeloma cell lines against the NCATS MIPE library collection: KMS11_JCRBsus cell viability assay (AID 1919873); note: nearly all actives have a fitted effect of over 50% in size
How it was run: as §1

[5] = Quantitative High-Throughput drug screen in 47 multiple myeloma cell lines against the NCATS MIPE library collection: KMS28BM_JCRB cell viability assay (AID 1919874); note: nearly all actives have a fitted effect of over 35% in size
How it was run: as §1

[6] = qHTS drug screen for cell cycle checkpoint inhibitors in PARPi-resistant BRCA-mutant ovarian cancer cell lines. (AID 1963452; calls by dose curve); details: PEO1/OlaR viability, CellTiter-Glo luminescence, 96 h; for Z-AUC: stronger effect = lower value
How it was run: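 PEO1, PEO4 and PEO1/OlaR ovarian cancer cells, 600 per well, exposed 96 h at 37C to a dilution series. Viability read by CellTiter-Glo luminescence, normalized to DMSO and empty wells; activity summarized as Z-AUC.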

[7] = Quantitative High-Throughput drug screen in 47 multiple myeloma cell lines against the NCATS MIPE library collection: PCM6_Riken cell viability assay (AID 1919870); note: nearly all actives have a fitted effect of over 30% in size
How it was run: as §1

[8] = Quantitative High-Throughput drug screen in 47 multiple myeloma cell lines against the NCATS MIPE library collection: OPM2_DSMZ cell viability assay (AID 1919872); note: nearly all actives have a fitted effect of over 30% in size
How it was run: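 Approved and investigational drugs from MIPE 4.0 were added by pin tool to 500 cells per well. After 48 hours at 37C, ATP-based CellTiter-Glo luminescence indicated remaining viability.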

[9] = qHTS for identification of novel therapeutic agents for treatment of microphthalmiaassociated transcription factor (MiT) renal cell carcinoma (RCC) (AID 1963991; calls by dose curve); details: CellTiter-Glo, 48 h; for z-score: stronger effect = lower value
How it was run: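 Three TFE3-fusion RCC lines (UOK109, UOK124, UOK145), 500 cells/well in complete medium, were treated with MIPE 4.0 compounds for 48 hours at 37 C. Viability was by CellTiter-Glo luminescence, normalized to DMSO (100%) and empty wells (0%); curves fitted over 11 concentrations.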

[10] = measured here: PEO1 parental Z-AUC
[11] = TFE3-RCC UOK109 viability, measured here: UOK109 Z-AUC
[12] = TFE3-RCC viability, measured here: UOK124 Z-AUC
[13] = TFE3-RCC viability, measured here: UOK145 Z-AUC
Potency is the fitted concentration of half-maximal effect.

Row | SMILES | Potency [1] | Potency [2] | Potency [3] | Potency [4] | Potency [5] | Z-AUC [6] | Z-AUC [6, 10] | Z-AUC ([6]; measured here: PEO4 Z-AUC) | Potency [7] | Potency [8] | Potency [6] | Potency ([9]; TFE3-RCC UOK109 viability, active = Z-AUC below -0.8 in all three lines) | z-score [9, 11] | z-score [9, 12] | z-score [9, 13]
1 | CN(c1ncccc1CNc1nc(Nc2ccc3c(c2)CC(=O)N3)ncc1C(F)(F)F)S(C)(=O)=O | 2350 nM (active) | 3320 nM (active) | 8330 nM (active) | 2640 nM (active) | 6620 nM (active) | -0.236 (inactive) | -0.701 | -0.665 |  |  |  |  |  |  | 
2 | O=c1[nH]nc(Sc2ncc([N+](=O)[O-])s2)n1-c1ccc2c(c1)OCCO2 | 2350 nM (active) |  |  | 2960 nM (active) | 2960 nM (active) | 0.0772 (inactive) | 0.187 | -0.291 | 1480 nM (active) | 8330 nM (active) |  |  |  |  | 
3 | Cc1cnc(-c2cnc(NCCNc3ccc(C#N)cn3)nc2-c2ccc(Cl)cc2Cl)[nH]1 | 13200 nM (active) |  |  |  |  |  |  |  | 13200 nM (active) |  |  |  |  |  | 
4 | CNc1nccc(-c2cccnc2Oc2cc(C(=O)Nc3cccc(C(F)(F)F)c3)ccc2C)n1 | 14800 nM (active) | 6620 nM (active) |  | 18700 nM (active) | 23500 nM (active) | 0.523 (inactive) | -0.637 | 0.0306 |  |  |  |  |  |  | 
5 | Cc1ccc2nc(NC(=O)CSc3nc4c(c(=O)n3-c3ccccc3)SCC4)sc2c1 | inactive | 9350 nM (active) |  | 8330 nM (active) | 9350 nM (active) | 1.55 (inactive) | 1.46 | 1.44 |  | 20900 nM (active) |  |  |  |  | 
6 | O=C(Nc1cc(C(F)(F)F)cc(C(F)(F)F)c1)c1cc(Cl)ccc1O | 743 nM (active) |  | 662 nM (active) | 332 nM (active) | 833 nM (active) |  | -1.29 | -1.54 | 1320 nM (active) | 1320 nM (active) | 977 nM (active) | 1180 nM (active) | -1.74 | -1.08 | -1.95
7 | CC(O)C1C(=O)N2C(C(=O)O)=C(SC3CNC(C(=O)N(C)C)C3)C(C)C12 (stereo unspecified) | inactive |  |  | inactive | inactive |  |  |  | inactive |  |  |  | 0.648 | 0.116 | 0.637
8 | O=C(c1cncc(Br)c1)N1CCC(N2CCCC2)CC1 |  | inactive | inactive | inactive | inactive | -0.226 (inactive) | -0.235 | 0.232 | inactive | inactive |  |  | 0.796 | 0.785 | 0.752
9 | Cc1[nH]nc2ccc(-c3cncc(OC[C@@H](N)Cc4ccccc4)c3)cc12 | 590 nM (active) |  |  |  | 296 nM (active) | -1.08 (inactive) | -1.59 | -1.81 |  | 9350 nM (active) |  |  |  |  | 
